Data as given in PubChem BioAssay AID624309 (Sanford-Burnham Center for Chemical Genomics, 2012).
Out of some 2,000 compounds screened, about 260 (13%) were called active. No stated cut-off is given here; in the data, active means inhibition mostly above about 42% (no sharp cut-off); inactive means mostly below about 42%. The list is a sample of the results.

What follows are compounds tested on Nicotinate mononucleotide adenylyltransferase NadD (Staphylococcus aureus N315) (assay: S. aureus NadD enzyme activity blockers – biochemical, colorimetric, single concentration, confirmation (AID 624309)). Details: purified S. aureus NadD, colorimetric enzyme assay; at 20 µM; active compounds read high.

`COC(=O)c1ccc2nc(-c3ccc(C)cc3)c(Cc3ccc(OC)cc3C)n2c1` was tested. Which inhibition did it give?
The inhibition was 12.6% (inactive).

How did the inhibition turn out when `COc1ccc(-n2c(SCC(=O)Nc3sc4c(c3C#N)CCCC4)nnc2-c2ccc(O)cc2)cc1` was run?
The inhibition was 6.59% (inactive).

`Cc1cc(N2C(=O)C(O)=C(C(=O)c3ccc(C)o3)C2c2ccc(OCc3ccccc3)cc2)no1` (centres undefined) was tested. Which inhibition did it give?
The inhibition was 51.4% (active).

Which inhibition does the source give for `COc1ccc(-c2nc3cnccn3c2NC2CCCCC2)cc1-c1cccc(Cl)c1` here?
Its inhibition is 18.8% (inactive).

How did the inhibition turn out when `CCOc1ccc(NC(=O)c2ccc(NC(=O)COC(=O)c3ccc(NC(=O)CC#N)cc3)cc2)cc1` was run?
Its inhibition is 15.8% (inactive).

`O=C(CSc1nc(Nc2ccccc2)nc(N2CCOCC2)n1)Nc1cc(Cl)ccc1O` was tested. Which inhibition did it give?
Its inhibition is 43.2% (inactive).

`COc1ccc(Br)cc1/C=N/Nc1ccc(S(=O)(=O)Nc2ccccc2C(=O)O)cc1[N+](=O)[O-]` was tested. Which inhibition did it give?
Its inhibition is 73.9% (active).

With `COc1ccc(NS(=O)(=O)c2ccc(NC(=S)NC(=O)/C=C/c3ccc(C)cc3)cc2)nn1` as the compound, how does the inhibition read?
Its inhibition is 58.1% (active).

`Cn1cncc1C#Cc1c(-c2ccsc2)sc2ccccc12` was tested. Which inhibition did it give?
Its inhibition is 9.54% (inactive).

Which inhibition does the source give for `Cc1ccc(-c2nc(-c3cccnc3)sc2CC(=O)Nc2ccc(C)c(Cl)c2)cc1` here?
The inhibition was -1.82% (inactive).

`COc1ccc(C(=O)/C=C/c2ccc(-c3ccccc3)cc2)cc1CSCC(=O)O` was tested. Which inhibition did it give?
The inhibition was 46.5% (inactive).

For `O=C1Nc2cc(C(=O)N3CCN(c4ccc(F)cc4)CC3)ccc2NC1CSCc1cccc(F)c1` (centres undefined), which inhibition is on record?
Its inhibition is 41.8% (inactive).

How did the inhibition turn out when `O=C(CSc1nc2ccccc2c(=O)[nH]1)Nc1nc(-c2ccc(Br)cc2)cs1` was run?
Its inhibition is 6.59% (inactive).

`Cc1ccc(N2C(=O)C3N=NN(CC(=O)N4N=C(c5cccc6ccccc56)CC4c4ccccc4)C3C2=O)cc1` (centres undefined) was tested. Which inhibition did it give?
The inhibition was 33.1% (inactive).

`CS(=O)(=O)c1sc2nc(-c3ccccc3)cc(-c3ccccc3)c2c1N` was tested. Which inhibition did it give?
Its inhibition is 1.76% (inactive).

For `Cc1ccc(NS(=O)(=O)c2ccc(N/N=C/c3ccccc3OCC(=O)O)c([N+](=O)[O-])c2)c(C)c1`, which inhibition is on record?
The inhibition was 64.9% (active).

With `NNc1cccc(C=Cc2ccccc2)cc1=O` as the compound, how does the inhibition read?
Its inhibition is 39.5% (inactive).

How did the inhibition turn out when `COc1ccc(-c2nn(-c3ccccc3)cc2/C=N/Nc2ccccn2)cc1OC` was run?
Its inhibition is 5.86% (inactive).

With `Cc1ccc(Cn2c(=N)c(S(=O)(=O)c3ccc(C)cc3)cc3c(=O)n4ccccc4nc32)cc1` as the compound, how does the inhibition read?
The inhibition was 20.4% (inactive).

How did the inhibition turn out when `COc1ccc(NC(=O)/C(C#N)=C\c2cc(OC)c(OCc3ccc(C(=O)O)cc3)cc2Br)cc1` was run?
The inhibition was 11% (inactive).

For `CCCn1c(C(C)Nc2nc(-c3ccc(C)cc3)cs2)nc2cc(Cl)c(N3CCCCC3)cc21` (centres undefined), which inhibition is on record?
Its inhibition is 0.81% (inactive).

With `COc1cc(C2CC(=O)N3CN(Cc4ccccc4)CSC3=C2C#N)ccc1OCc1ccccc1` (centres undefined) as the compound, how does the inhibition read?
Its inhibition is 4.07% (inactive).

How did the inhibition turn out when `NC(=O)c1ccc(NC(=O)COC(=O)c2c3c(nc4ccccc24)/C(=C\c2ccc4c(c2)OCO4)CCC3)cc1` was run?
Its inhibition is 45.2% (inactive).

For `CCOc1ccc(-c2n[nH]c(=S)n2/N=C/c2cc3c(cc2[N+](=O)[O-])OCO3)cc1`, which inhibition is on record?
The inhibition was 4.81% (inactive).

With `S=c1[nH]nc(Nc2ccccc2)s1` as the compound, how does the inhibition read?
Its inhibition is 45.2% (inactive).

`O=C(Nc1ccc(S(=O)(=O)Nc2nccs2)cc1)c1cc(-c2ccncc2)nc2ccccc12` was tested. Which inhibition did it give?
Its inhibition is 44.5% (active).

For `CC1(OC(=O)C2CCCC2)C(=O)C=C2C=C(c3ccc(C#N)cc3)OC=C2C1=O` (centres undefined), which inhibition is on record?
Its inhibition is 73.5% (active).

Which inhibition does the source give for `COc1cccc2sc(NNC(=O)c3nc4ccccc4s3)nc12` here?
The inhibition was 43.7% (inactive).

How did the inhibition turn out when `O=C(COc1ccc([N+](=O)[O-])cc1)Nc1ccc(N2CCCC2)cc1` was run?
Its inhibition is -0.14% (inactive).

Which inhibition does the source give for `COc1ccc(C(=O)Nc2cccc(/C=C(/CCC(=O)O)c3nc4ccccc4s3)c2)cc1` here?
The inhibition was 35.7% (inactive).

With `CCn1cc(C(=O)NCCCN2CCCCCC2)c(=O)c2cc(S(=O)(=O)N3CCc4ccccc4C3)ccc21` as the compound, how does the inhibition read?
The inhibition was -16.2% (inactive).

With `Cc1cccc(NC(=O)c2sc3nc4c(c(-c5ccco5)c3c2N)CCC4)c1` as the compound, how does the inhibition read?
The inhibition was 21.1% (inactive).

`CCOc1ccc2nc(N3CCCN(C(=O)Nc4ccccc4C)CC3)c(C#N)cc2c1` was tested. Which inhibition did it give?
The inhibition was -3.08% (inactive).

How did the inhibition turn out when `CCOc1ccc(CCN2C(=S)N([C@@H](CC(C)C)CN3CCC[C@@H]3CN3C(=S)NC[C@@H]3Cc3ccc(O)cc3)C[C@@H]2Cc2ccc(O)cc2)cc1` was run?
The inhibition was 29.1% (inactive).

Which inhibition does the source give for `COc1ccccc1/C=C/C=N/n1c(-c2ccc(Cl)cc2Cl)n[nH]c1=S` here?
The inhibition was 17.4% (inactive).

`COCCCn1c(=O)/c(=C/c2ccccc2OC(C)C)s/c1=C(\C#N)C(=O)Nc1ccc(C(=O)O)cc1` was tested. Which inhibition did it give?
The inhibition was 12.9% (inactive).

For `CCOc1ccc2nc(/N=C/c3nc(-c4ccccc4)oc3O)sc2c1`, which inhibition is on record?
The inhibition was 5.96% (inactive).

Which inhibition does the source give for `Cc1ccc(/C=C/C(=O)Nc2ccc([N+](=O)[O-])c(NC(=O)/C=C/c3ccc(C)o3)c2)o1` here?
Its inhibition is 60.6% (active).

With `N#CCC(=O)Nc1ccc(C(=O)OCC(=O)Nc2sc3c(c2C#N)CCCC3)cc1` as the compound, how does the inhibition read?
Its inhibition is 24.8% (inactive).

For `O=C(N/N=C/c1ccc(Cl)cc1)c1nc2ccc([N+](=O)[O-])cc2c(=O)[nH]1`, which inhibition is on record?
Its inhibition is 9.54% (inactive).

Which inhibition does the source give for `NC(c1csc(NC(=O)Nc2ccccc2Oc2ccccc2)n1)c1ccccc1Cl` (centres undefined) here?
Its inhibition is 25.9% (inactive).

`Cc1ccc(Nc2nc(-c3sc(NC(=O)c4ccccc4)nc3C)cs2)cc1` was tested. Which inhibition did it give?
The inhibition was 38.5% (inactive).

`CC(=O)Nc1ccc(C(=O)Nc2nc(-c3cc(C)n(Cc4ccccc4)c3C)cs2)cc1` was tested. Which inhibition did it give?
Its inhibition is 14.3% (inactive).

`COc1ccc([N+](=O)[O-])cc1NC(=O)CC1SC(=Nc2cccc(C)c2C)N(/N=C(\C)c2ccc(C)cc2)C1=O` (centres undefined) was tested. Which inhibition did it give?
Its inhibition is -2.98% (inactive).

Which inhibition does the source give for `O=C(O)c1ccc(COCC(F)(F)F)cc1` here?
The inhibition was 10.3% (inactive).

Which inhibition does the source give for `O=C(COC(=O)c1cc(=O)[nH]c2ccccc12)Nc1nc(-c2cccc(Br)c2)cs1` here?
Its inhibition is 5.44% (inactive).

`Cc1nn2c(c1-c1ccccc1)N=C(c1ccco1)CC2c1ccccc1` (centres undefined) was tested. Which inhibition did it give?
Its inhibition is 21.2% (inactive).

For `CCC(NC(=O)c1cc(COc2ccc(F)c(F)c2)on1)c1ccncc1` (centres undefined), which inhibition is on record?
Its inhibition is 2.18% (inactive).

How did the inhibition turn out when `COc1cccc(-c2nn(-c3ccccc3)cc2/C=C(\C#N)C(=O)NCCCn2ccnc2)c1` was run?
Its inhibition is 2.7% (inactive).

With `N#CC1=C(SCc2ccc(C#N)cc2)N=C(N)C(c2nc(-c3ccccc3)cs2)C12CCCCC2` (centres undefined) as the compound, how does the inhibition read?
Its inhibition is 24.2% (inactive).

With `Nc1ccc2nc3c(=O)[nH]c(=S)[nH]c3nc2c1` as the compound, how does the inhibition read?
The inhibition was 72.4% (active).

`CCOC(=O)c1ccccc1N1C(=O)C2Sc3[nH]c(=O)sc3C(/C=C/c3ccccc3)C2C1=O` (centres undefined) was tested. Which inhibition did it give?
The inhibition was 57.6% (active).

For `Nc1[nH]c(=S)nc2nc(-c3ccccc3)c(-c3ccccc3)nc12`, which inhibition is on record?
The inhibition was 38.5% (inactive).

`O=C(Cc1csc(Nc2nc(=S)[nH]c3ccccc23)n1)NCCCN1CCN(c2cccc(Cl)c2)CC1` was tested. Which inhibition did it give?
The inhibition was 33.7% (inactive).

For `Nc1nc2n(n1)C(c1ccco1)CC(c1ccc(Cl)c(Cl)c1)N2` (centres undefined), which inhibition is on record?
Its inhibition is 13.2% (inactive).

How did the inhibition turn out when `NS(=O)(=O)c1ccc(NC(=O)COC(=O)c2c3c(nc4ccccc24)/C(=C\c2ccc4c(c2)OCO4)CCC3)cc1` was run?
The inhibition was 74.4% (active).

With `Cc1noc(/C=C/c2ccco2)c1S(=O)(=O)N1CCC(C(=O)N2CCc3ccccc32)CC1` as the compound, how does the inhibition read?
The inhibition was 4.7% (inactive).

`CCCn1c(C)cc(-c2csc(NC(=O)CCc3nc4ccccc4c(=O)[nH]3)n2)c1C` was tested. Which inhibition did it give?
Its inhibition is 25.1% (inactive).

Which inhibition does the source give for `Cc1ccc(Cc2cnc(NC(=O)/C(C#N)=C/c3ccc(-c4cccc([N+](=O)[O-])c4)o3)s2)cc1` here?
The inhibition was 5.75% (inactive).
